# Data: PubChem BioAssay AID1159580 (chemical genetic matrix, 2015)
# The whole screen tested about 5,500 compounds, of which about 2,000 (36%) were called active. About 18% were inconclusive and are not listed. This is one part of the list. Values without a mark were called inactive. Cut-off read from the data, not from the text of the source: active = normalized growth mostly below about 0.91 (no sharp cut-off); inconclusive = no clear call, values can overlap the other calls; inactive = mostly above about 0.92.
# Assay: chemical genetic growth profiling, strain panel (AID 1159580);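 note: tested at 20 µM; growth read once vehicle control cultures reached saturation at 30 °C; 1 = growth at the plate median or of vehicle wells; lower values mean less growth of the strain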
# Details: S. cerevisiae deletion strains, growth OD
# [1] = locus YHR079C, strain IRE1, active compounds read low
# [2] = locus YJL095W, strain BCK1, active compounds read low
# [3] = locus YJR066W, strain TOR1, active compounds read low
# [4] = locus YLR113W, strain HOG1, active compounds read low
# [5] = locus YNL183C, strain NPR1, active compounds read low
# [6] = locus YOR231W, strain MKK1, active compounds read low
# [7] = locus YPL256C, strain CLN2, active compounds read low
# [8] = locus YAR019C, strain CDC15, active compounds read low
# [9] = locus YBL105C, strain PKC1, active compounds read low
# [10] = locus YBR135W, strain CKS1, active compounds read low
# [11] = locus YBR136W, strain MEC1, active compounds read low
# [12] = locus YBR160W, strain CDC28, active compounds read low
# [13] = locus YDL017W, strain CDC7, active compounds read low
# [14] = locus YDL028C, strain MPS1, active compounds read low
# [15] = locus YDL101C, strain DUN1, active compounds read low
# [16] = locus YDL108W, strain KIN28, active compounds read low
# [17] = locus YDL132W, strain cdc53, active compounds read low
# [18] = locus YDL214C, strain PRR2, active compounds read low
# [19] = locus YDR052C, strain DBF4, active compounds read low
# [20] = locus YDR054C, strain cdc34, active compounds read low
# [21] = locus YDR226W, strain ADK1, active compounds read low
# [22] = locus YDR477W, strain SNF1, active compounds read low
# [23] = locus YER123W, strain YCK3, active compounds read low
# [24] = locus YER133W, strain GLC7, active compounds read low
# [25] = locus YFL009W, strain cdc4, active compounds read low
# [26] = locus YFL029C, strain CAK1, active compounds read low
# [27] = locus YFR003C, strain YPI1, active compounds read low
# [28] = locus YFR019W, strain FAB1, active compounds read low
# [29] = locus YFR028C, strain CDC14, active compounds read low
# [30] = locus YGR040W, strain KSS1, active compounds read low
# [31] = locus YGR052W, strain FMP48, active compounds read low
# [32] = locus YGR092W, strain DBF2, active compounds read low
# [33] = locus YHR030C, strain SLT2, active compounds read low
# [34] = locus YHR082C, strain KSP1, active compounds read low
# [35] = locus YHR205W, strain SCH9, active compounds read low
# [36] = locus YIL147C, strain SLN1, active compounds read low
# [37] = locus YJL128C, strain PBS2, active compounds read low
# [38] = locus YJL157C, strain FAR1, active compounds read low
# [39] = locus YJR016C, strain ILV3, active compounds read low
# [40] = locus YJR066W, strain TOR1 (second series), active compounds read low
# [41] = locus YKL048C, strain ELM1, active compounds read low
# [42] = locus YKL067W, strain YNK1, active compounds read low
# [43] = locus YKL101W, strain HSL1, active compounds read low
# [44] = locus YKL193C, strain SDS22, active compounds read low
# [45] = locus YKL203C, strain TOR2, active compounds read low
# [46] = locus YLR133W, strain CKI1, active compounds read low
# [47] = locus YLR403W, strain SFP1, active compounds read low
# [48] = locus YML070W, strain DAK1, active compounds read low
# [49] = locus YMR001C, strain CDC5, active compounds read low
# [50] = locus YMR205C, strain PFK2 (second series), active compounds read low
# [51] = locus YMR277W, strain FCP1, active compounds read low
# [52] = locus YNL006W, strain LST8, active compounds read low
# [53] = locus YNL020C, strain ARK1, active compounds read low
# [54] = locus YNL161W, strain CBK1, active compounds read low
# [55] = locus YNL207W, strain RIO2, active compounds read low
# [56] = locus YNL222W, strain SSU72, active compounds read low
# [57] = locus YNL307C, strain MCK1 (second series), active compounds read low
# [58] = locus YOL078W, strain AVO1, active compounds read low
# [59] = locus YOL136C, strain PFK27, active compounds read low
# [60] = locus YOR061W, strain CKA2, active compounds read low
# [61] = locus YOR119C, strain RIO1, active compounds read low
# [62] = locus YOR329C, strain SCD5, active compounds read low
# [63] = locus YPL031C, strain PHO85, active compounds read low
# [64] = locus YPL153C, strain RAD53, active compounds read low
# [65] = locus YPL204W, strain HRR25, active compounds read low
# [66] = locus YPL209C, strain IPL1, active compounds read low
# [67] = locus YPR025C, strain CCL1, active compounds read low
# [68] = locus YPR106W, strain ISR1, active compounds read low
# [69] = locus YPR111W, strain DBF20, active compounds read low
# [70] = strain NNK1, active compounds read low
# [71] = strain TSCII, active compounds read low
smiles,measurement,setting,value
Cc1ncc([N+](=O)[O-])n1CC(O)CCl (centres undefined),normalized growth,[1],0.977
same,normalized growth,[2],0.965
same,normalized growth,[3],0.956
same,normalized growth,[4],0.978
same,normalized growth,[5],0.922
same,normalized growth,[6],0.97
same,normalized growth,[7],0.933
Clc1ccccc1-c1csc(-c2ccncc2)n1,normalized growth,[8],0.962
same,normalized growth,[9],0.966
same,normalized growth,[10],0.964
same,normalized growth,[11],0.968
same,normalized growth,[12],0.962
same,normalized growth,[13],0.964
same,normalized growth,[14],0.966
same,normalized growth,[15],0.963
same,normalized growth,[16],0.965
same,normalized growth,[17],0.966
same,normalized growth,[18],0.971
same,normalized growth,[19],0.977
same,normalized growth,[20],0.922
same,normalized growth,[21],0.966
same,normalized growth,[22],0.937
same,normalized growth,[23],0.895
same,normalized growth,[24],0.945
same,normalized growth,[25],0.942
same,normalized growth,[26],0.964
same,normalized growth,[27],0.964
same,normalized growth,[28],0.961
same,normalized growth,[29],0.96
same,normalized growth,[30],0.951
same,normalized growth,[31],1.02
same,normalized growth,[32],0.85
same,normalized growth,[33],0.946
same,normalized growth,[1],0.923
same,normalized growth,[34],1.12
same,normalized growth,[35],1.03
same,normalized growth,[36],0.962
same,normalized growth,[2],0.829
same,normalized growth,[37],0.933
same,normalized growth,[38],0.93
same,normalized growth,[39],0.964
same,normalized growth,[40],0.94
same,normalized growth,[3],1.02
same,normalized growth,[41],0.99
same,normalized growth,[42],0.974
same,normalized growth,[43],0.987
same,normalized growth,[44],0.949
same,normalized growth,[45],0.992
same,normalized growth,[4],0.969
same,normalized growth,[46],0.979
same,normalized growth,[47],0.927
same,normalized growth,[48],0.977
same,normalized growth,[49],0.963
same,normalized growth,[50],0.972
same,normalized growth,[51],0.963
same,normalized growth,[52],0.97
same,normalized growth,[53],0.965
same,normalized growth,[54],0.96
same,normalized growth,[5],1.07
same,normalized growth,[55],0.962
same,normalized growth,[56],0.965
same,normalized growth,[57],0.971
same,normalized growth,[58],0.957
same,normalized growth,[59],0.97
same,normalized growth,[60],0.99
same,normalized growth,[61],0.981
same,normalized growth,[6],0.988
same,normalized growth,[62],0.964
same,normalized growth,[63],0.918
same,normalized growth,[64],0.925
same,normalized growth,[65],0.93
same,normalized growth,[66],0.965
same,normalized growth,[7],1.03
same,normalized growth,[67],0.968
same,normalized growth,[68],0.965
same,normalized growth,[69],0.97
same,normalized growth,[70],0.97
same,normalized growth,[71],0.951
COc1ccc(-c2csc(-c3cccnc3)n2)cc1,normalized growth,[8],0.96
same,normalized growth,[9],0.966
same,normalized growth,[10],0.957
same,normalized growth,[11],0.958
same,normalized growth,[12],0.963
same,normalized growth,[13],0.961
same,normalized growth,[14],0.965
same,normalized growth,[15],0.951
same,normalized growth,[16],0.958
same,normalized growth,[17],0.961
same,normalized growth,[18],0.909
same,normalized growth,[19],0.973
same,normalized growth,[20],0.945
same,normalized growth,[21],0.946
same,normalized growth,[22],0.894
same,normalized growth,[23],0.847
same,normalized growth,[24],0.888
same,normalized growth,[25],0.954
same,normalized growth,[26],0.949
same,normalized growth,[27],0.947
same,normalized growth,[28],0.86
same,normalized growth,[29],0.949
same,normalized growth,[30],0.858
same,normalized growth,[31],0.993
same,normalized growth,[32],0.828
same,normalized growth,[33],0.849 (active)
same,normalized growth,[1],0.889
same,normalized growth,[34],0.954
same,normalized growth,[35],0.955
same,normalized growth,[36],0.961
same,normalized growth,[2],0.884
same,normalized growth,[37],0.966
same,normalized growth,[38],0.914
same,normalized growth,[39],0.955
same,normalized growth,[40],0.857
same,normalized growth,[3],0.891
same,normalized growth,[41],0.958
same,normalized growth,[42],0.912
same,normalized growth,[43],0.928
same,normalized growth,[44],0.948
same,normalized growth,[45],0.904
same,normalized growth,[4],1.01
same,normalized growth,[46],0.915
same,normalized growth,[47],0.877
same,normalized growth,[48],0.912
same,normalized growth,[49],0.959
same,normalized growth,[50],0.907
same,normalized growth,[51],0.95
same,normalized growth,[52],0.968
same,normalized growth,[53],0.903
same,normalized growth,[54],0.963
same,normalized growth,[5],0.882
same,normalized growth,[55],0.949
same,normalized growth,[56],0.953
same,normalized growth,[57],0.888
same,normalized growth,[58],0.948
same,normalized growth,[59],0.915
same,normalized growth,[60],0.929
same,normalized growth,[61],0.948
same,normalized growth,[6],0.906
same,normalized growth,[62],0.957
same,normalized growth,[63],0.876
same,normalized growth,[64],0.883
same,normalized growth,[65],0.852
same,normalized growth,[66],0.963
same,normalized growth,[7],0.901
same,normalized growth,[67],0.958
same,normalized growth,[68],0.958
same,normalized growth,[69],0.956
same,normalized growth,[70],0.957
same,normalized growth,[71],0.952
